From PubChem BioAssay
Sampled rows, rich in hits. Any-hit rate of the full collection: about 1.4%.
Nox1 inhibitor – inhibitors of human NADPH oxidase 1 (Nox1). HT29 cells, luminol chemiluminescence ROS. Q9Y5S8. 16,000 tested, 0.81% active. inhibition, % at 6.7 µM
Luminol counter – counter-screen for Nox1 inhibitors: inhibitors of luminol chemiluminescence; AID 1823, 2009; 16,000 tested, 0.4% active; inhibition, % at 6.7 µM; HRP/luminol/H2O2 chemiluminescence counterscreen; also: reference of the scale not given here
* hit, by the source's call. Rule as the data show it: active = inhibition above about 75%; inactive = the rest.

SMILES	Nox1 inhibitor	Luminol counter
Cc1ccc(N2C(=O)CC(N3CCOCC3)C2=O)cc1C (stereo not given)	-32	3
Cc1ccc(C(=O)NNc2ncnc3cc(C(C)(C)C)sc23)cc1	73	-2
Cc1noc(C)c1C(=O)Nc1ccc(N2CCOCC2)nc1N1CCOCC1	78*	4
CCOC(=O)N/N=C/c1ccc(O)cc1	-10	-13
CCOc1c(NN(C)C)c(=O)c1=O	3	102*
CC(C)(C)c1cc2nc(C(F)(F)F)cc(NNC(=O)Nc3ccc(OC(F)(F)F)cc3)n2n1	88*	7
CCC(C)(C)OC(=O)c1cc([N+](=O)[O-])cc2c1-c1ccc([N+](=O)[O-])cc1C2=O	54	1
O=C(Nc1ccc(Cl)cc1)Oc1ccc(-c2csnn2)cc1	5	102*
CC1(C)/C(=C\CC(=O)O)C2CCC1C2 (stereo not given)	-11	3
COc1ccc(C2=C(C(C)=O)C(C)=NC(=S)C2C#N)cc1 (stereo not given)	-21	-3
O=[N+]([O-])c1ccc(-c2nc(-c3ccc(-c4csnn4)cc3)no2)cc1	-61	3
CN(NC=C(C#N)C#N)c1ccccc1[N+](=O)[O-]	104*	-5
COc1cc(C=NCc2ccccc2)ccc1OC(=O)c1cc(OC)c(OC)c(OC)c1	-34	-2
C#CCSc1n[nH]c(-c2ccc(CCCCC)cc2)n1	-1	-5
O=C(OCc1c(F)cccc1Cl)c1ccc(Cl)cc1	-53	3
Cc1cc(S(=O)(=O)NNc2ncnc3cc(C(C)(C)C)sc23)c(C)cc1Cl	94*	-1
O=C(Oc1ccc(-c2csnn2)cc1)c1ccc([N+](=O)[O-])o1	-40	101*
O=c1[nH]c2ccsc2c(=O)n1CCO	84*	13
Nc1ccccc1Sc1ccc(Cl)cc1[N+](=O)[O-]	-32	3
Cc1nc(C(F)(F)F)c(C(=O)NNc2ncc(C(F)(F)F)cc2Cl)s1	85*	6
O=C(Nc1ccccc1NC(=O)c1c(F)cccc1F)c1c(F)cccc1F	-1	-6
CCN(CC)c1ccc(NC(=O)c2c(F)cccc2F)c(N(CC)CC)n1	94*	4
CC(C)(C)C(=O)Oc1ccc(-c2csnn2)cc1	11	-66
CNc1ncnc(NNC(=O)Nc2ccc(OC(F)(F)F)cc2)c1[N+](=O)[O-]	-8	3
Cc1ccc(N(C)NC=C(C#N)C#N)nn1	-21	6
SMILES	Nox1 inhibitor	Luminol counter
CC(C)(C)c1ccc(C(=O)/C=c2\[nH]c(=O)/c(=C\c3cccs3)s2)cc1	11	21
Cc1ccc(S(=O)(=O)NC(=O)NCC2CCN(S(=O)(=O)c3ccccc3)CC2)cc1	-57	-1
O=C(N/N=C/c1ccc(O)cc1)N/N=C/c1ccc(O)cc1	96*	-61
CC(=O)OC1=CC(=O)CC(c2ccc(Cl)cc2)C1 (stereo not given)	-18	-1
Cc1cc(-n2c(=S)[nH]c3sc(C)c(C)c3c2=O)n(-c2ccccc2)n1	-43	0
N#CC(C#N)=C1NC2=C(Cc3ccccc32)C(c2cccs2)=C1C#N	-6	-6
N#Cc1cc([N+](=O)[O-])ccc1Sc1nnc(N)s1	-21	-2
O=C(Nc1ccc(N2CCCCC2)cc1)Nc1ccccc1OC(F)(F)F	80*	2
Cc1ccc(S(=O)(=O)Nc2ccc(C)c([N+](=O)[O-])c2)cc1	-14	-1
CCn1c(=S)[nH]c2sc(C)c(C)c2c1=O	-14	90*
O=C(Nc1ccc(Cl)cc1Cl)c1cc([N+](=O)[O-])cc2c1-c1ccc([N+](=O)[O-])cc1C2=O	101*	-2
COc1ccc(NC(=O)c2nccnc2C(=O)O)c(N2CCOCC2)n1	-20	1
Clc1cccc(Cl)c1COc1cccc(N2CCOCC2)c1	-5	0
CCCc1cc(=O)oc2cc(OC(=O)c3ccccc3Cl)ccc12	-61	1
Nc1nnc(Sc2cc3c(cc2[N+](=O)[O-])C(=O)NC3=O)s1	76*	-1
CCOc1c(N2CCN(c3c(OCC)c(=O)c3=O)CC2)c(=O)c1=O	-1	1
Cc1ccnc(-n2c(=S)[nH]c3sc(C)c(C)c3c2=O)c1	46	100*
Cc1cc(=O)n(CCO)c(=O)[nH]1	14	-4
COc1cccc(C2Nc3ccccc3C(=O)N2NS(=O)(=O)c2ccc(C)cc2)c1O (stereo not given)	30	99*
Nc1ccccc1Sc1ccc(-c2cnc3ccccc3n2)cc1[N+](=O)[O-]	9	98*
CCC(=O)NNc1ccccc1	38	13
O=C(Nc1ccc(N2CCCCC2)cc1)c1cccs1	45	-27
COc1ccc(C2NCC(c3ccc([N+](=O)[O-])cc3)O2)cc1 (stereo not given)	-45	3
O=C(NNc1ncc(C(F)(F)F)cc1Cl)NC(=O)c1ccccc1Cl	-13	6
O=S(=O)(c1cccc2nonc12)N1CCCN(CCc2ccccc2)CC1	6	-5
COC(=O)c1ccccc1NC(=O)c1ccccc1	-59	1
